Data reported in PubChem BioAssay (Tox21).
Results filed as inconclusive are left out. Entries that show only a call come without a potency. A number with no mark means an inactive call. Active and inactive are the calls of the source. The call rests on the fitted dose curve; in most records, active means well fitted activation curve with a large enough effect in the repeat runs; inconclusive means weak or mixed curves; inactive means flat fitted curve, though single readings scatter. Positions of bridges follow the written chain, without caps; N, C: chain ends. Non-standard residues stand in square brackets, D forms with d. Residues, ends and D or L forms follow the SMILES beside them. hArg = N=C(N)NCCCC[C@H](N)C(=O)O; Mpa = O=C(O)CCS

assay: A CellTox Green Cytotoxicity Assay to monitor cytotoxicity in HepG2 cells - 40 hour (AID 1224879); conditions: CellTox Green fluorescence; series mostly up to 76.8 µM; further: nearly all actives have a fitted effect of over 40% in size
Summary of the method: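 Continuous culture of HepG2 cells with a membrane-impermeant DNA dye; rising fluorescence marks dead cells. Compound exposure lasted up to 40 h at 37 C, with reads every 8 h from 0 h.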

SMILES | Potency | cytotoxicity increase
Cc1c(Cl)cccc1Cl | inactive | 
C[C@]12CCC(=O)C=C1CC[C@H]1[C@@H]3CC[C@](O)(C(=O)CO)[C@@]3(C)C[C@H](O)[C@@]12F | inactive | 
CCn1cc(C(=O)O)c(=O)c2cnc(N3CCCC3)nc21 |  | 2.25% [at 6.97 µM]
CCOC(CN1CCN(CC(C)C(=O)c2ccccc2)CC1)c1ccccc1 (configuration not stated) |  | -19.9% [at 15.8 µM]
CC(N)CCCC(C)(C)O (configuration not stated) | inactive | 
CCCCOC(=O)[C@H](C)O | inactive | 
O=C(CCCl)NCCc1ccccc1 | inactive | 
c1ccc2c(CC3=NCCN3)cccc2c1 | inactive | 
C=CCSSCCC | inactive | 
COc1cc2c(cc1OC)CN(C(=O)[C@H](C)N[C@@H](CCc1ccccc1)C(=O)O)[C@H](C(=O)O)C2 | inactive | 
CC(=O)CCc1ccc(OC(C)=O)cc1 | inactive | 
Cc1ccc(C(C)NC(=O)[C@@H](NC(=O)OC(C)C)C(C)C)cc1 (some centres not stated) | inactive | 
CN(C)CCOC(=O)C(c1ccccc1)C1(O)CCCC1 (configuration not stated) | inactive | 
Cc1cc(C)c(C(=O)O)c(C)c1 | inactive | 
O=C(NCN1CCOCC1)c1cnccn1 | inactive | 
COC(C)(OC)OC | inactive | 
Cc1c(NC(=O)c2cccnc2)c(=O)n(-c2ccccc2)n1C | inactive | 
CC1OCCC1=O (configuration not stated) | inactive | 
Cc1ccc(C(=O)O)cc1[N+](=O)[O-] | inactive | 

SMILES | Potency | cytotoxicity increase
CC1c2ccccc2CN1NC(=O)c1ccc(Cl)c(S(N)(=O)=O)c1 (configuration not stated) | inactive | 
c1ccc2cnccc2c1 | inactive | 
C[Si]1(C)O[Si](C)(C)O[Si](C)(C)O[Si](C)(C)O[Si](C)(C)O1 | inactive | 
NC(=O)[C@@H]1CSSCCC(=O)N[C@@H](CCCCN=C(N)N)C(=O)NCC(=O)N[C@@H](CC(=O)O)C(=O)N[C@@H](Cc2c[nH]c3ccccc23)C(=O)N2CCC[C@H]2C(=O)N1 ([Mpa][hArg]GDWPC-NH2; disulfide 1-7) | inactive | 
C=CC(=O)OCC1CCCO1 (configuration not stated) | inactive | 
CCCCCCCCCOC(=O)c1ccccc1C(=O)OCCCCCCCCC | inactive | 
CC(C)COC(=O)c1ccccc1 | inactive | 
COC(=O)c1cc(Cl)cc(Cl)c1 | inactive | 
CC1(C)Cc2cccc(N)c2O1 | inactive | 
CCCCOCC(C)O (configuration not stated) | inactive | 
c1ccc(-c2nn[nH]n2)cc1 | inactive | 
CO/N=C(/C(=O)N[C@@H]1C(=O)N2C(C(=O)[O-])=C(C[n+]3ccn4ncccc43)CS[C@H]12)c1nsc(N)n1 | inactive | 
CC(C)(CO)C(O)C(=O)NCCCO (configuration not stated) | inactive | 
C[C@H]1[C@@H](c2ccccc2)NC(=O)N1C | inactive | 
C=CCCCC | inactive | 
CCOCCOCC | inactive | 
CN(C)CCCO[C@@H]1[C@H]2OC(C)(C)O[C@H]2O[C@@H]1C(O)CO (some centres not stated) | inactive | 
ONc1ccccc1 | inactive | 
